# Assay outcomes deposited in PubChem by National Center for Advancing Translational Sciences (NCATS).
# Sampled rows, rich in hits. Any-hit rate of the full collection: about 7.9%.
# MCF10A rerep: DNA re-replication induction in MCF 10a cells. MCF 10A DNA re-replication, Hoechst nuclear intensity, 48 h. Potency, µM (top dose mostly 46.1 µM), without a hit: at the highest dose activity, positive = re-replication, usual class: activators. 350,000 compounds, 2.9% hits; further: % of control where 0% means no effect; nearly all actives have a fitted effect of over 50% in size
# HT1080-NT tox: kills 2HG-producing HT-1080-NT fibrosarcoma cells; AID 686970; HT-1080-NT fibrosarcoma viability, CellTiter-Glo ATP luminescence, 48 h; Potency, µM (series often up to 46.1 µM), inactives show at the highest dose activity, negative = less viability, most hits filed as cytotoxic; 360,000 compounds, 1.6% hits;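 further: NT is the 2HG producing partner of a matched IDH1 knockdown line; 0% = DMSO-treated cells and -100% = media-only wells without cells; nearly all actives have a fitted effect of over 55% in size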
#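 Read-out is CellTiter-Glo luminescence after 10 minutes at room temperature, following 48 hours' compound treatment of HT-1080-NT cells (750 cells/well, RPMI, 5% FBS, 37 degrees C).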
# KB-V1 MDR tox: kills drug-selected multidrug resistant KB-V1 cells; 400,000 compounds, 3.4% hits; KB-V1 MDR cells viability, CellTiter-Glo, 72 h; Potency, µM (highest dose often 46.1 µM), most hits filed as cytotoxic; further: on the % scale 0 is the no-effect control and ±100 the full control effect; nearly all actives have a fitted effect of over 60% in size
#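 In this primary screen, KB-V1 cells overexpressing P-gp are incubated with library compounds (lowest to highest concentration) for 72 h at 37 degrees C before a luminescent ATP viability read.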
# SW480 rerep: DNA re-replication induction in SW480 cells | 340,000 compounds, 1.8% hits | Potency, µM (series often up to 46.1 µM), for the others: at the top dose re-replication activation, most hits filed as activators | SW480 DNA re-replication, Hoechst DNA content imaging, 48 h; further: % of control where 0% means no effect; nearly all actives have a fitted effect of over 55% in size
#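 DNA re-replication was detected as more nuclei of elevated Hoechst intensity after 48 hr exposure to compound (23 nL pinned per well of 250 cells).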
# KB-3-1 tox: KB-3-1 parental cell cytotoxicity; 400,000 compounds, 1.4% hits; Potency, µM (top dose mostly 46.1 µM), usual class: cytotoxic; AID 1347075; KB-3-1 viability, CellTiter-Glo ATP luminescence, 72 h; further: on the % scale 0 is the no-effect control and ±100 the full control effect; nearly all actives have a fitted effect of over 60% in size
#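 Cytotoxicity in the drug-sensitive parental line KB-3-1 was scored as loss of CellTiter-Glo luminescence following 72 h incubation with compound. Values come from curve fitting of normalized concentration-response data.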
# HT1080 IDH1KD tx: HT-1080 IDH1 knockdown cell toxicity (counter line). AID 686971. 360,000 compounds, 2% hits. HT-1080 IDH1 knockdown viability, ATP luminescence, 48 h. Potency, µM (series often up to 46.1 µM), for the others: at the top dose activity, negative = toxicity, usual class: cytotoxic;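 further: 0% = DMSO wells and -100% = cell-free medium wells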
#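 Luminescent ATP read-out (CellTiter-Glo, 10 min at room temperature) after 48 h compound exposure at 37 °C gave viability of IDH1-knockdown HT-1080 cells. Activity was normalised to DMSO and cell-free wells, then fitted as concentration-response curves.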
# Numbers without * were called inactive; i = inactive; ? = inconclusive; . = not tested or not shown; ! = not active in a repeat; [ ] = dose if it differs, or a comment. The call rests on the fitted dose curve; in most records, active means well fitted curve in the direction sought with a large enough effect; inconclusive means small, poorly fitted or top-dose-only effect, or another doubt; inactive means no such curve, though single readings can be large; an effect the other way counts as inactive or inconclusive. Potency means the concentration at half of the fitted maximal effect.
SMILES,MCF10A rerep,HT1080-NT tox,KB-V1 MDR tox,SW480 rerep,KB-3-1 tox,HT1080 IDH1KD tx
CN1C(=O)C(O)(CC(=O)c2ccccn2)c2cc(Br)ccc21 (centres undefined),?,?,7.31µM*,?,?,-21.0%
O=C1NC(c2ccc(Cl)cc2)Nc2ccccc21 (centres undefined),-41.0%,-7.4%,i,-9.4%,i,4.9%
COc1ccc(COc2cc(-c3cccc(OC)c3)nc3ccc(NC(C)=O)cc23)cc1,0.2%,-19.6%,i,?,i,-5.7%
Cc1ccc(NC(=O)c2ccc(N/N=C/c3cccc(O)c3)c([N+](=O)[O-])c2)cc1,?,7.31µM*,?,-2.7%,?,7.31µM*
Cc1ccc(Cc2c(-c3ccco3)nc3ccc(Br)cn23)cc1,.,18.4µM*,i,.,i,16.4µM*
COc1ccccc1NC(=O)C(CC(C)C)NC(=O)C1CCCCC1 (centres undefined),2.9%,2.6%,4.11µM*,-2.2%,i,-1.5%
Cc1nnsc1NC(=O)OCc1ccc(Cl)cc1Cl,-0.2%,-6.3%,i,-6.1%,i,-13.8%
CCOC(=O)COc1nc2c(c(-c3ccco3)c1C#N)CCc1ccccc1-2,5.2%,-1.2%,i,-13.6%,i,3.6%
COc1ccc(NC(=O)CN2C(=O)NC3(CCCC3)C2=O)c(OC)c1,-0.4%,-2.5%,i,-1.2%,i,-0.8%
COc1ccc(N(C(=O)C2CSC(=O)C2)C(C(=O)NC(C)(C)C)c2ccncc2)cc1 (centres undefined),2.5%,9.4%,i,-4.9%,i,0.0%
CCOC(=O)C1CCCN(C(=O)CNS(=O)(=O)c2ccc(Br)s2)C1 (centres undefined),-2.8%,6.8%,20.6µM*,0.9%,i,-6.2%
CC1CC(C)CN(C(=O)c2ccc(Br)c(S(=O)(=O)N3CCOCC3)c2)C1 (centres undefined),14.5%,8.1%,?,-10.9%,i,-4.1%
CN1CCN(c2nc(-c3cccnc3)nc3ccccc23)CC1,26.5%,?,i,?,i,?
Cc1ncc(CO)c(/C=N/NC(=S)Nc2ccc(C(C)C)cc2)c1O,20.4%,3.2%,i,2.91µM*,?,?
C[C@H]1NC(=O)[C@@]2(C)[C@@H](c3ccccc3)[C@H]3COc4ccccc4[C@H]3N2C1=O,3.8%,-2.0%,i,-12.9%,i,0.6%
Clc1ccc(/C=N/Nc2nnc(Cl)c3ccccc23)cc1,22.7%,10.1%,i,-3.2%,i,-5.0%
CCCCNC(=O)c1ccc2c(c1)N(C)C(=O)c1ccccc1S2,12.5%,-10.5%,i,12.3%,i,8.9%
N#CCOc1ccccc1/C=C/c1nc2ccccc2c(=O)[nH]1,24.8%,-12.8%,i,13µM*,i,-3.3%
Nc1nc(N)c2sc3nc(C(F)(F)F)cc(C(F)(F)F)c3c2n1,?,-10.7%,18.4µM*,-2.6%,i,-15.5%
OC[C@H]1O[C@@H](n2cnc3c(NCc4ccco4)ncnc32)[C@H](O)[C@@H]1O,?,5.8µM*,i,?,16.4µM*,6.51µM*
Cc1[nH]c2ccc(C(=O)N3CCN(c4ccccc4Cl)CC3)cc2c1C,?,-1.1%,i,?,i,-29.7%
COC(=O)c1ccc(CN2C(=O)NC(Cc3c[nH]c4ccccc34)C2=O)cc1 (centres undefined),0.3%,-16.2%,18.4µM*,-3.2%,i,-6.9%
O=C(Cc1ccccc1[N+](=O)[O-])Nc1nccs1,1.6%,0.8%,i,2.91µM*,i,-0.3%
CC(=O)N1N=C(c2ccccc2)CC1c1ccc2c(c1)OCO2 (centres undefined),-5.3%,1.1%,i,-11.9%,i,3.2%
O=C(CCc1c[nH]c2ccccc12)N1CCN(c2ccc(O)cc2)CC1,?,?,?,?,i,13µM*
SMILES,MCF10A rerep,HT1080-NT tox,KB-V1 MDR tox,SW480 rerep,KB-3-1 tox,HT1080 IDH1KD tx
CC(=O)c1c(CC(=O)O)[nH]n(-c2nc3ccccc3s2)c1=O,-3.8%,10µM*,?,-1.5%,?,10µM*
COc1ccc(C(=O)CSc2nnc(-c3ccccn3)n2Cc2ccco2)cc1,8.7%,5.6%,18.4µM*,-0.5%,i,3.0%
CC(C)=CC(O)C/C(C)=C/COc1ccc2ccc(=O)oc2c1 (centres undefined),?,23.1µM*,13µM*,5.9%,5.8µM*,?
Cc1nc(NCc2ccco2)c2c(C)c(C)sc2n1,23.6%,5.62µM*,?,?,11.6µM*,2.82µM*
CC1C(=O)C(C)C(c2cc(Br)ccc2O)NC1c1cc(Br)ccc1O (centres undefined),23.1µM*,13µM*,?,?,?,?
CCN(CC)C(=O)c1sc(NC(=O)c2ccc(Br)o2)c(C(=O)OC)c1C,?,8.7%,9.2µM*,8.8%,i,7.3%
Cc1ccc(C(NC(=O)N2CCOCC2)=C(Cl)Cl)cc1F,?,?,i,20.7%,i,14.1µM*
CN(C)S(=O)(=O)c1cccc2c1C(=O)c1ccccc1C2=O,-24.0%,-1.1%,i,20.6µM*,i,-8.7%
O=C(CN1C(=O)c2ccccc2C1=O)NCc1ccc(N2CCOCC2)cc1,-1.1%,-14.1%,i,-10.1%,i,7.5%
COc1ccc(C23CC4CC(CC(C4)C2)C3)cc1C(=O)NCCN(C)C,?,?,i,?,i,?
COc1cccc(OCC(=O)Nc2ccncc2)c1,1.1%,-12.9%,i,-2.6%,?,-8.5%
CCCS(=O)(=O)c1nc(S(=O)(=O)c2ccc(C)cc2)c(N2CCN(C)CC2)s1,-1.9%,6.3%,i,32.9%,i,12.6%
CCCc1nc2sc3c(SCC(=O)NCc4ccco4)ncnc3c2c2c1CCC2,9.2µM*,-7.0%,11.6µM*,14.6µM*,?,-3.4%
O=c1c2c(nc3c(-c4ccccc4)c[nH]n13)CCCC2,-0.7%,-6.1%,?,2.7%,20.6µM*,-8.4%
O=C(CSCc1ccc(Br)cc1)NCc1ccccn1,1.5%,12.4%,i,-23.1%[1.84 µM],i,12.4%
COc1ccc(NC(=O)C(c2ccc(OC)cc2)n2c(=O)c(-c3ccco3)nc3ccccc32)cc1 (centres undefined),.,-13.6%,?,.,i,-21.6%
